Reference: PubChem BioAssay (NCATS)
Results filed as inconclusive are left out. Values without a mark were called inactive. The call rests on the fitted dose curve; in most records, active means well fitted inhibition curve with a large enough effect; inconclusive means small, poorly fitted or top-dose-only effect; inactive means flat fitted curve, though single readings scatter.

Target: Calcium and integrin-binding protein 1 (Homo sapiens) (UniProt Q99828)
Assay: Primary qHTS for Identification of Calcium Integrin Binding Protein 1 (CIB1) Competitor (AID 1508620);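 further: GST tagged CIB1 binding a fluorescein labelled alphaIIb integrin peptide tracer; top concentration of the series differs between compounds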
Conditions: CIB1-GST / FITC-alphaIIb peptide fluorescence polarization; series mostly up to 114 µM; activity change, negative = inhibition: at the top concentration
In short: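 CIB1-GST (1 uM final) and compound incubated 15 min at room temperature before adding FITC-alphaIIb peptide tracer (100 nM final). Competition for binding read by fluorescence polarization (ex 480, em 540) after another 15 min at room temperature.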
On the % scale 0 is the no-effect control and ±100 the full control effect.

Calcium and integrin-binding protein 1 (Homo sapiens), sequence (Q99828 whole entry, looked up): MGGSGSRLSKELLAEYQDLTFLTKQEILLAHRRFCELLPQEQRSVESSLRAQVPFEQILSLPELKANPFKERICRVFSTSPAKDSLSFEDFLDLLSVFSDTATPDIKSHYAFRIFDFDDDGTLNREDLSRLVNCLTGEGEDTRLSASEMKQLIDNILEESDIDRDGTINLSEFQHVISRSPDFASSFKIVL

SMILES	activity change, negative = inhibition [%]
COc1cccc(C2=Nn3c(nnc3-c3ccccc3OC)SC2)c1	2.7
Cc1ccc(NC(=O)c2cnn3c(-c4ccccc4)cc(C)nc23)cc1	5.03
CC(C)c1ccccc1-c1nc(NCc2ccc(-c3cccnc3)cc2)c2ccccc2n1	6.26
CC1=C(C(=O)Nc2ccccc2)C(c2ccccc2Br)N=C(Nc2nc3ccccc3o2)N1 (stereo not drawn)	-0.072
COc1ccc(-c2nc3ccccc3n2Cc2ccccc2)cc1COc1ccc(NC(C)=O)cc1	2.17
O=C(OCC#CCSc1nnc(-c2cccc3ccccc23)o1)c1ccsc1	1.84
Cc1ccc(OCCn2c(CCNC(=O)c3cccc4cc[nH]c34)nc3ccccc32)cc1	5.56
COc1cc(-c2ccc3ncnc(NCc4nc(C)cs4)c3c2)cc(OC)c1OC	-5.4
O=C(O)c1ccc(O)c2ncc(NCC3CCCN(CCc4ccccc4)C3)cc12 (stereo not drawn)	-9.95
COc1ccc(C2Nc3ccccc3C(=O)N2Cc2ccccc2Cl)cc1COc1ccc(NC(C)=O)cc1 (stereo not drawn)	6.11
O=S1(=O)N=C(Oc2ccc(C(F)(F)F)cc2)c2ccccc21	0.595
O=C1CCc2cc(S(=O)(=O)Nc3ccc(F)c(Cl)c3)ccc2N1	-3.43
C(=Nc1cccnc1)c1cccs1	1.85
Cc1ccc2nc3sc(C(=O)NC4CCCCC4)cc3cc2c1	3.64
N#Cc1nc(Nc2ccc(C(F)(F)F)cc2)nc(NC2CCCC2)n1	-0.681
COc1ccc(C2=Nn3c(nnc3-c3ccccc3C)SC2)cc1	-2.45
c1ccc(CNc2nc(-c3cccs3)nc3ccccc23)cc1	-1.12
Cc1ccnc(C(=S)N2CCN(c3cccc(C(F)(F)F)c3)CC2)c1	-1.34
